Source: ChEMBL document CHEMBL4513216, “Probing the Open Global Health Chemical Diversity Library for Multistage-Active Starting Points for Next-Generation Antimalarials” (ACS Infect Dis, 2020)
Screen size: about 65,000 compounds; about 2,100 (3.2%) showed an effect of 50% or more. The median lay at about -52%. Only a selection was taken, and strong results are over-represented in it overall.

test system: Plasmodium falciparum; experiment: Screen against P. falciparum Asexual Blood Stage (ABS), at 5uM; format: functional, Dd2; settings: tested at 5 uM

| Structure (SMILES) | INHIBITION [%] |
| --- | --- |
| CCS(=O)(=O)N1Cc2ncn(C)c2C(COCC2CCOCC2)C1 (stereo unspecified) | -46.6 |
| Cc1ccc(CN(CCCn2ccnc2)Cc2cc(F)ccc2F)s1 | 68.8 |
| CCN(Cc1cccc(Cl)c1)Cc1ncc(C(C)(C)C)o1 | -14.1 |
| CN(C)C(CNCc1nc(-c2ccsc2)no1)c1ccsc1 (stereo unspecified) | 55.4 |
| CN(Cc1ccco1)[C@@H]1CN(Cc2ccco2)[C@@H]2CCCO[C@H]12 | 11.7 |
| O=C1C(N2CCOCC2)CCCN1Cc1cccc(C(F)(F)F)c1 (stereo unspecified) | -61.2 |
| c1cnnc(N2CCCC2CNCc2csc(-c3ccco3)n2)c1 (stereo unspecified) | 41.4 |
| Cc1nc(C)n(CC2CCCN2Cc2nc(-c3ccco3)no2)n1 (stereo unspecified) | -131 |
| CNCC(=O)N1CCCC1c1cncc(Oc2ccc(F)cc2)n1 (stereo unspecified) | 69.8 |
| Cc1nn(C)c(C)c1C1CCCN1C(=O)c1ccc(N(C)C)nc1 (stereo unspecified) | -54.2 |
| COCCNc1ccc(-c2noc([C@@H]3CCCN3)n2)cn1 | 39.8 |
| N#Cc1cccc(OCCN2CCCC2C(=O)N2CCSCC2)c1 (stereo unspecified) | 51.9 |
| CCn1ccnc1CN(C)c1cc(C2CCCNC2)nc(C)n1 (stereo unspecified) | -33.9 |
| Cn1ccnc1CN1CCC(F)(F)C2(CCN(c3cnccn3)C2)C1 (stereo unspecified) | -1.72 |
| CC(CN1CCCCCC1)NCc1cc(-c2ccco2)on1 (stereo unspecified) | 18 |
| CCn1nc(C)c(CNC(=O)c2nnc3ccc(Cl)cc3n2)c1C | -2.95 |
| OC1(CN2CCCC2)COCCN(c2cc(C(F)(F)F)ccn2)C1 (stereo unspecified) | -53.6 |
| Clc1cccc(C[C@@H]2NCCC[C@@H]2Nc2ccccc2)c1 | 88.7 |
| Cc1cc(Cl)ccc1C(=O)N1C[C@H](C2CC2)[C@@H](N)C1 | 61 |
| Cn1cc(CNCCNc2ncc(Cl)cc2Cl)cn1 | 54 |
| CN(CC(=O)NCC1CCCO1)Cc1nc2c(s1)CCCC2 (stereo unspecified) | -39.8 |
| CN(C)CCNC(=O)c1nc2c(s1)CCCN2C(=O)C1CC1 | 25.4 |
| COC(=O)c1sc2cccc(F)c2c1CNC(=O)C1CCOC1 (stereo unspecified) | -5.44 |

| Structure (SMILES) | INHIBITION [%] |
| --- | --- |
| CCc1[nH]c2c(CNC(=O)C3CCCN(C)C3)cc(C)cc2c1C (stereo unspecified) | 0.72 |
| Cc1nc(CN2CCCC(c3cc(C(F)(F)F)[nH]n3)C2)cs1 (stereo unspecified) | -50.2 |
| CCN(CC)C1CCN(C(=O)c2cc(-n3cccn3)ccc2Cl)CC1 | 65.1 |
| CSCCc1ccc(NC(=O)NCc2ccnc(N(C)C)c2)cc1 | -46.2 |
| CC(C)(C)c1n[nH]cc1CNCC1CCN(C2CC2)C1 (stereo unspecified) | 52.2 |
| Cc1noc(CN2CCOC(CN(C)C)C2)n1 (stereo unspecified) | -84.3 |
| Cc1noc(C)c1CN1CCO[C@H]2CN(Cc3cccc(F)c3)C[C@H]21 | -32.1 |
| O=C(CCc1ccccc1F)NS(=O)(=O)c1ccc2c(c1)OCCO2 | -17.8 |
| c1ccc(OCCNCc2cccs2)nc1 | -79.1 |
| CN1CCCCCC1C(=O)N1CCCN(c2ccccc2)CC1 (stereo unspecified) | 61.8 |
| c1cnc(N2CC3(CCN(CC4CCOC4)CC3)c3ccccc32)nc1 (stereo unspecified) | -5.4 |
| COC(=O)CCC(=O)NCc1cccnc1N1CCc2ccccc2C1 | 58.5 |
| CCN1CCc2cc(-c3cncn3CC(=O)NC(C)(C)C)ccc21 | 66.2 |
| Cc1noc(CNC(=O)C2CSCCC(=O)N2)n1 (stereo unspecified) | -164 |
| Cc1ncccc1Oc1nccnc1C1CCCN(C(C)C)C1 (stereo unspecified) | -26.3 |
| Cc1csc(N2CCN(C3CCc4ccccc4C3)CC2)n1 (stereo unspecified) | -22.1 |
| Cc1nc(C2(O)CCCNCC2)sc1CCOc1ccc(F)c(F)c1 (stereo unspecified) | 54.5 |
| CNC(=O)N1CCC2(CC1)c1ncc(-c3cccc(F)c3)n1CCN2C | -74 |
| CCCn1ncc(-c2ccnc(NC3CC(C)(C)NC(C)(C)C3)n2)c1C | 67.2 |
| O=C(CCO)N1CCC2(CCc3ccc(-c4ccoc4)cc32)CC1 | -76.5 |
| Cc1ccnn1CCC(=O)N1CCC(c2cnccn2)CC1 | -164 |
| Cc1ccc(CN2CC[C@@H](O)[C@@H]2Cc2ccccc2)o1 | 51.6 |
| CC(Cn1cccn1)NC(=O)N1CCN(Cc2ccsc2)CC1 (stereo unspecified) | -55.3 |

| Structure (SMILES) | INHIBITION [%] |
| --- | --- |
| c1cnc(N2CCC3(CCN(Cc4cccnc4)CC3)CC2)nc1 | -71.4 |
| CN1CCC(c2cncc(-c3cccc(Cl)c3)n2)CC1 | 54.5 |
| CCOc1cccc2c1OCC(=O)N(c1ccc3c(c1)OCCO3)C2 | -105 |
| NCC1Cc2cc(-c3cnccn3)cc(Cl)c2O1 (stereo unspecified) | -13.4 |
| C[C@@H]1CN(Cc2cc(C3CCCCC3)no2)CC[C@]1(C)O | -6.78 |
| O=C(NCCc1ccc(F)cc1)C1CN(C(=O)Cn2cncn2)C1 | -29.6 |
| CC(C)OCCCN1CCCC(c2nc3ccccc3n2C(C)C)C1 (stereo unspecified) | 56 |
| O=C(N1CCN(CCO)CC1)C1(O)Cc2ccccc2C1 | -1.26 |
| COc1nccc(N2CC[C@@H](N3CCCCCC3)[C@H](O)C2)c1C#N | 52.3 |
| CCc1nc(CN2CCCN(c3nn4cc(C)nc4s3)CC2)no1 | -69 |
| CO[C@@H]1CCN(Cc2cccs2)[C@H]1Cc1ccncc1 | -27.7 |
| Cc1cc(S(=O)(=O)N2CCC(S(C)(=O)=O)C2)ccc1F (stereo unspecified) | -22.2 |
| COc1cccc(OCCc2nc3c(cc2C(N)=O)CCC3)c1 | -58.5 |
| CSc1ccc(CNC(c2ccc(F)cc2)c2nccn2C)cc1 (stereo unspecified) | -107 |
| CSc1ccc(-c2nc(CN3C[C@@H](C)NC[C@@H]3C)c(C)o2)cc1 | -61.5 |
| CCc1nnc(Nc2cccc(C3CCN(CC4CC4)CC3)n2)s1 | 3.36 |
| COC(=O)CC1CCCCN1CC(=O)Nc1ccc(F)cc1Cl (stereo unspecified) | -174 |
| CN(Cc1cccnc1)C1CCCN(Cc2noc(C3CC3)n2)C1 (stereo unspecified) | 52.6 |
| CN1CCN(Cc2ccccc2CNC(=O)c2ccc(Br)cc2F)CC1 | 48.8 |
| COCC1(C(=O)N[C@H]2CN(c3ccnc(C)c3)C[C@@H]2C2CC2)CCC1 | -51.7 |
| CN(Cc1ccccn1)C1CCCN(Cc2noc(C3CC3)n2)C1 (stereo unspecified) | -128 |
| CC(C)N(C)Cc1cnc2n1CCN(Cc1cccc(C#N)c1)C2 | 10.6 |
| CCc1nc(CN2CCCC(NCc3cccc(C(N)=O)c3)C2)no1 (stereo unspecified) | -86.3 |

| Structure (SMILES) | INHIBITION [%] |
| --- | --- |
| Cc1cc(C)n(CC(C)NCCn2nc(C)c(Cl)c2C)n1 (stereo unspecified) | -48.1 |
| CN1CCCN(c2ccc(F)cc2CNC(=O)c2ccsc2)CC1 | 59.9 |
| Cn1ccc2c(cnc3nc(-c4ccncc4)nn32)c1=O | -169 |
| CN1CCN([C@H]2CCN(C(=O)c3cc(Cl)cn3C)C[C@H]2CCCO)CC1 | -28.7 |
| Cc1c(C)n(-c2ccccn2)c2nc3c(c(N)c12)CCCC3 | 21.3 |
| COc1ccc(CN(C)C(=O)CN2CC(n3cccn3)C2)cc1F | 26.7 |
| CN(Cc1ccc2c(c1)OCCO2)Cc1nnnn1-c1ccccc1 | -39.1 |
| CCO[C@H]1C[C@@H](O)C12CCN(C(=O)CC(F)(F)F)CC2 | -105 |
| Cc1ncc(CN2CCc3nc4cc(C(C)(C)C)nn4c(O)c3C2)n1C | -104 |
| CC(C)(O)CCc1ccc(C(=O)N2Cc3cnn(CCO)c3C2)cc1 | -86.5 |
| CC1CN(Cc2cccc(C#N)c2)CCN1c1ccc2nncn2n1 (stereo unspecified) | 50.9 |
| COCc1nn(CC2CC2)c2c1CN(Cc1ccco1)CC2 | -53.2 |
| CN1CCC2(CC1)CN(C(=O)c1cccnc1)c1ccc(Cl)cc12 | 57.5 |
| Cc1occc1C(=O)N1CCC2(CCN(Cc3ccccn3)C2=O)C1 (stereo unspecified) | -30.7 |
| Cc1cnc(N2CCC3(CC2)CC3CN(C)Cc2cccnc2)nc1 (stereo unspecified) | -28 |
| CCCc1noc(CCCC(=O)N2CCCC2c2cnn(C)c2)n1 (stereo unspecified) | -37 |
| Cc1cc(C)cc(CNC(C)c2c(C)nn(C)c2C)c1 (stereo unspecified) | 49.4 |
| c1nn(C2CCCCC2)cc1-c1cncn1CCCN1CCCCC1 | 62.1 |
| Cc1ccc(CN2CCCC3(CCCN3S(C)(=O)=O)C2)s1 (stereo unspecified) | -71.7 |
| CN(Cc1cccnc1)[C@@H]1CN(Cc2ccccn2)[C@@H]2CCCO[C@H]12 | 50.8 |
| COc1ccccc1N1CCN(C(=O)c2ccnc(N(C)C)c2)CC1 | 41.8 |
| CN1CCN(S(=O)(=O)c2cccnc2)c2cnccc21 | -111 |
| CC(Nc1nc(-c2ccccc2)nc2c1CCNCC2)c1nccs1 (stereo unspecified) | 52.7 |

| Structure (SMILES) | INHIBITION [%] |
| --- | --- |
| CCC1=N[C@@]2(CC[C@@H]3CN(Cc4ccc(F)cc4)C[C@@H]32)C(=O)N1C | 40.2 |
| COc1ccc(CN2CCCCC2c2n[nH]cc2-c2cc(C)no2)cc1 (stereo unspecified) | 35.5 |
| c1cncc(COCc2nnc3n2CCN(Cc2ccsc2)C3)c1 | -113 |
| CCc1c(C)nc2cc(C3CCN(CCc4ccccc4)C3)nn2c1O (stereo unspecified) | -23 |
| c1cc(CCN2CCC(NCc3ccsc3)CC2)ccn1 | -8.86 |
| Cn1cc(CNCCc2nccs2)c(-c2cccnc2)n1 | 1.56 |
| COCC1(C(=O)N[C@H]2CN(c3nnc(C)s3)C[C@@H]2C2CC2)CCC1 | -176 |
| c1cc(-c2cncnc2)cc(-c2ccn(CC3CCNC3)n2)c1 (stereo unspecified) | 13.9 |
| CCc1nc(CN2CCN(C(=O)C3(C#N)CCCC3)CC2)cs1 | -79.7 |
| COc1ccc(-n2ccc(C(=O)NCCN3CCC(C)CC3)n2)cc1 | -1.58 |
| Cc1nc[nH]c1CN1CCCC12CCN(c1nc3ccccc3s1)CC2 | 24.2 |
| CN(C)CCNC(=O)c1cc(-c2cnc(N3CCCC3)nc2)cn1C | -123 |
| CCC[C@@H]1CN(C(=O)c2ccccc2-c2ccccc2)C[C@H]1N(C)C | 22.2 |
| COCCN1C(=O)CO[C@H]2CN(Cc3ccccc3Cl)C[C@@H]21 | -123 |
| Cc1ccc(-c2cc(CN3CCc4cnc(C)nc4C3)on2)cc1 | -29 |
| CSc1nccc(N2CCC3(CCCN(Cc4ccc(F)cc4)C3)C2)n1 (stereo unspecified) | 2.13 |
| COc1cccc(CN2CCC3(CC2)CCN(c2ncc(C)cn2)C3)c1 | -73.3 |
| CCc1nc(C2CCCN2CCCSC)no1 (stereo unspecified) | 42.3 |
| NCC1CN(c2nc(-c3cccnc3)nc3c2CCNCC3)CCO1 (stereo unspecified) | -84.9 |
